Assay [1] in a line: AP1 Signaling Pathway (AID 357; active = well fitted curve in either direction with a large enough effect, not every such curve was filed as active; note: % is set by controls: 0 for no effect and ±100 for the full control effect). The note with it: ME-180 AP-1-bla reporter, EGF-induced, beta-lactamase ratio, 5 h; at 7.69 µM (top of the series) unless noted. In a few lines:
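ME-180 cells with beta-lactamase reporter under AP-1 response element, stimulated with EC50 EGF; compounds tested in titration series, 5 h at 37 °C. CCF4 substrate added 2.5 h at room temperature; 460/530 nm emission ratio gave %activity and AC50.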

Assay [2] deals with Cytochrome P450 1A2 (Homo sapiens) (UniProt P05177). Description: p450-cyp1a2 (AID 410; calls by dose curve; note: potency is the fitted concentration of half-maximal effect). In a few lines:
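20nM CYP1A2 with 100uM Luciferin-ME (at Km) in 100mM KPO4; compound preincubated 10 min, NADPH regeneration added, 60 min at room temperature. Luciferin quantified by luminescence after detection reagent; normalized to 57 uM furafylline.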

The nature of assay [3]: NFAT Signaling Pathway (AID 444; active = well fitted curve in either direction with a large enough effect, not every such curve was filed as active;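 note: carbachol stimulus at about its EC50 of 1 µM final; % is set by controls: 0 for no effect and ±100 for the full control effect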). The note with it: Jurkat NFAT-bla M1, carbachol, beta-lactamase ratio, 5 h; at 7.69 µM (top of the series) unless noted. In a few lines:
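Jurkat cells with NFAT-driven β-lactamase reporter and co-expressed M1 receptor, stimulated with carbachol (final 1 uM, ~EC50), compound titration, 5 h at 37 °C. CCF4 loaded 1 h at RT; 460/530 nm ratio gave %activity and AC50.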

A short description of assay [4]: Stat Signaling Pathway (AID 446; active = well fitted curve in either direction with a large enough effect, not every such curve was filed as active;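 note: ME-180 cervical cancer cells given 40 pM IL-6 alongside compound; SIE-controlled beta-lactamase reporter measured as 460/530 nm FRET emission ratio; % is set by controls: 0 for no effect and ±100 for the full control effect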). Particulars: ME-180 SIE beta-lactamase reporter, IL-6 stimulated, 5 h; at 7.69 µM (top of the series) unless noted. In a few lines:
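Screening format detects activators and inhibitors alike: ME-180 SIE-bla cells stimulated at 40 pM IL-6 for 5 hrs with compound, then dual-emission beta-lactamase read at 405 nm excitation.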

Assay [5] has as its target Glucocorticoid receptor (Homo sapiens) (UniProt P04150). Description: GR-GFP Redistribution (AID 450;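 active = compounds whose dose series gives a full or clear partial fitted curve of increased nuclear translocation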; note: potency is the fitted concentration of half-maximal effect). Particulars: U2OS GR-GFP nuclear translocation, laser cytometry, 2 h.
Assay [6] shares this target. Description: GR-EFC Redistribution (AID 451; calls by dose curve; note: potency is the fitted concentration of half-maximal effect). The note with it: CHO-K1 GR-EFC translocation, beta-gal luminescence, 2 h. In a few lines: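 CHO-K1 cells expressing nuclear EA and GR-ED fragments of b-gal; compounds titrated up to 46 uM final, 2 h at 37 C. GR nuclear translocation read as complemented b-gal luminescence after 1 h RT detection.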
Assay [7] concerns the target Mitogen-activated protein kinase 10 (Mus musculus) (UniProt Q61831). Description: JNK3 AlphaScreen Assay (AID 530; active = well fitted curve in either direction with a large enough effect, not every such curve was filed as active;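 note: kinase came from lysate of stimulated human HepG2 cells; signal reports phosphorylation of biotinylated GST-cJun 1-79 at Ser73 with 10 µM ATP; % is set by controls: 0 for no effect and ±100 for the full control effect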). In a few lines: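 Pre-activated (IL-1β/TNFα) JNK3 in HepG2 lysates phosphorylates biotin-GST-cJun(1-79), 10 uM ATP; anti-phospho-cJun(Ser73) AlphaScreen read at room temperature, pH 7.6 Tris buffer. Compounds pre-incubated 15 min as titrations.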
For orientation: Bead proximity is the source of the signal in Alpha formats.

The target of assay [8] is 3',5'-cyclic-AMP phosphodiesterase 4B (Homo sapiens) (UniProt Q07343). The assay can be described thus: qHTS Assay for Inhibitors of PDE-IV (AID 607; active = well fitted activation curve with a large enough effect in the main read-out, with a control signal flat, not every such curve was filed as active; note: % of control where 0% means no effect). In a few lines: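 The readout is membrane depolarisation from a cAMP-sensing CNG channel, detected with a potential dye at ex 535/em 590. Cells were HEK293-derived (endogenous PDE-IV) at 1000 cells/well, titrated up to 22.9 uM final.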

For assay [9], the target named is Cytochrome P450 3A4 (Homo sapiens) (UniProt P08684). Description: qHTS Assay for Activators of Cytochrome P450 3A4 (AID 885). Note: nearly all actives have a fitted effect of over 65% in size. In a few lines: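 Steps: enzyme/substrate mix dispensed; compound added, 10 min RT; NADPH regeneration solution added, 60 min RT; luciferin detection buffer stops reaction; 20 min later luminescence measured.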
(Quantitative high-throughput screening tests each substance at several concentrations.)

Assay [10] addresses Dual specificity protein kinase CLK4 (Homo sapiens) (UniProt Q9HAZ1). The assay can be described thus: qHTS Assay for Inhibitors of CDC-like Kinase 4 (Kinase-Glo Assay) (AID 1770). Note: nearly all actives have a fitted effect of over 65% in size. Note: potency is the fitted concentration of half-maximal effect. In a few lines: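 Readout: Kinase-Glo luminescence from ATP left after a 4.5 h room-temperature reaction of 25 nM Clk4 with 100 uM RS peptide and 1 uM ATP (final). Buffer: 25 mM Tris pH 7.5, 10 mM MgCl2.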

Assay [11] has the same target. The assay can be described thus: qHTS Assay for Inhibitors of CDC-like Kinase 4 (ADP-Glo Assay) (AID 1771). Note: nearly all actives have a fitted effect of over 70% in size. Note: potency is the fitted concentration of half-maximal effect. In a few lines: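 25 nM Clk4 with 100 uM RS repeat peptide and 1 uM ATP (final) in buffer with 2 mM MgCl2, 0.5 mM EGTA, 2.5 mM DTT, 0.01% Triton X-100; 1 h at room temperature; ADP-Glo luminescence for ADP formed.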
Assay [12] has the same target. Description: qHTS Assay for Inhibitors of CDC-like Kinase 4 (ADP-FP Assay) (AID 1795). Note: nearly all actives have a fitted effect of over 60% in size. Note: potency is the fitted concentration of half-maximal effect. In a few lines: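 FP readout: Orange Transcreener ADP2 tracer (4 nM) plus ADP antibody, read after 30 min at room temperature. Kinase step: 6.25 nM Clk4, 100 uM RS peptide, 1 uM ATP, pH 7.5, 1 h.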
The target of assay [13] is Ubiquitin carboxyl-terminal hydrolase 1 (Homo sapiens) (UniProt O94782). The assay can be described thus: Inhibitors of USP1/UAF1: Pilot qHTS (AID 504865). Note: nearly all actives have a fitted effect of over 35% in size. Note: potency is the fitted concentration of half-maximal effect. In a few lines: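 1nM USP1/UAF1 + cpd, 15 min RT; start w/ Ub-Rho 150nM final; kinetic FL 480/540 nm, 6 reads q60 s. Buffer 50mM HEPES pH 7.8, 0.5mM EDTA, 1mM TCEP, 0.01% Tween-20, 0.1 mg/ml BSA.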
The nature of assay [14]: Primary qHTS for small molecule stabilizers of the endoplasmic reticulum resident proteome: Secreted ER Calcium Modulated Protein (SERCaMP) assay (AID 1508630). Note: % is set by controls: 0 for no effect and ±100 for the full control effect. In a few lines: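 GLuc-SERCaMP-expressing SH-SY5Y cells, pretreated 16 h with compound, are challenged with thapsigargin to empty ER calcium stores; after 4 h, coelenterazine is added directly to the medium and luminescence is imaged.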

Assay [15] addresses Lysosomal acid glucosylceramidase (Homo sapiens) (UniProt P04062). Description: Glucocerebrosidase-p2 (AID 348; in the data active = potency below about 10 µM; note: potency is the fitted concentration of half-maximal effect). Particulars: purified GBA, blue fluorogenic substrate, 40 min. In a few lines: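 Compounds titrated from 0.6 nM upwards against 0.2 nM enzyme in pH 5.9 citric acid/KH2PO4, taurocholate, tween-20; blue fluorogenic substrate 80 uM, 40 min room temperature, stopped and read Ex 365/Em 440 for AC50.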

Assay [16] deals with Cytochrome P450 3A4 (Homo sapiens) (UniProt P08684). The assay can be described thus: qHTS Assay for Inhibitors and Substrates of Cytochrome P450 3A4 (AID 884). Note: potency is the fitted concentration of half-maximal effect; nearly all actives have a fitted effect of over 50% in size. In a few lines:
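20 nM human CYP3A4 with 25 uM Luciferin-PPXE (at KM) in 200 mM KPO4, preincubated 10 min with compound; NADPH regeneration started a 60 min RT reaction. Luciferin detected by luminescence, normalized to 57 uM ketoconazole as full inhibition.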

Assay [17] is described as follows: qHTS Assay for Identification of Small Molecule Agonists for Hypoxia Response Element Signaling Pathway (AID 914; active = well fitted activation curve with a large enough effect in the signal ratio, with a control signal flat, not every such curve was filed as active; the % refers to the signal ratio; note: potency is the fitted concentration of half-maximal effect; for activation: % of control where 0% means no effect). The note with it: ME-180 HRE-bla reporter, beta-lactamase ratio, CoCl2, 17 h; activation: active compounds read high. In a few lines: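 ME-180 cells carrying an HRE-driven beta-lactamase reporter were treated with compounds in a titration series plus an EC50 level of CoCl2 for 17 h at 37 degrees Celsius; CCF4 readout as the 460nm/530nm ratio gave AC50 values.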

Values without a mark were called inactive. Records with an inconclusive call do not appear. Activity calls are given as the source filed them. Unless noted, calls come from the whole dose curve; as a rule, active = well fitted curve in the direction sought with a large enough effect; inconclusive = small, poorly fitted or top-dose-only effect, or another doubt; inactive = no such curve, though single readings can be large; an effect the other way counts as inactive or inconclusive.

Chain of Cytochrome P450 1A2 (Homo sapiens) (P05177 whole entry, looked up): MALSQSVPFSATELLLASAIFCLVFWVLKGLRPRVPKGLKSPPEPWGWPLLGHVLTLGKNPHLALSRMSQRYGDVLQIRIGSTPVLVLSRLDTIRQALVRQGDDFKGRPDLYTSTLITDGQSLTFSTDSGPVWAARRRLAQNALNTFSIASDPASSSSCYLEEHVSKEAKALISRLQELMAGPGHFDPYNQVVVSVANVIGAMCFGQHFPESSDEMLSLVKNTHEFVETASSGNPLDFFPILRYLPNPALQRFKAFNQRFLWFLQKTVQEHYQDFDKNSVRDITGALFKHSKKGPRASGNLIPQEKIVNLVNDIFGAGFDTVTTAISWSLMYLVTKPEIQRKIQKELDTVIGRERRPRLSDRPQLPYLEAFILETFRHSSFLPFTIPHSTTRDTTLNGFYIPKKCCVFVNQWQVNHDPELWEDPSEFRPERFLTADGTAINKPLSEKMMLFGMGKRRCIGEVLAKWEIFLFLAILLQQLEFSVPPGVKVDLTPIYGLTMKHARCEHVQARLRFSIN
Chain of Cytochrome P450 3A4 (Homo sapiens) (P08684 whole entry, looked up): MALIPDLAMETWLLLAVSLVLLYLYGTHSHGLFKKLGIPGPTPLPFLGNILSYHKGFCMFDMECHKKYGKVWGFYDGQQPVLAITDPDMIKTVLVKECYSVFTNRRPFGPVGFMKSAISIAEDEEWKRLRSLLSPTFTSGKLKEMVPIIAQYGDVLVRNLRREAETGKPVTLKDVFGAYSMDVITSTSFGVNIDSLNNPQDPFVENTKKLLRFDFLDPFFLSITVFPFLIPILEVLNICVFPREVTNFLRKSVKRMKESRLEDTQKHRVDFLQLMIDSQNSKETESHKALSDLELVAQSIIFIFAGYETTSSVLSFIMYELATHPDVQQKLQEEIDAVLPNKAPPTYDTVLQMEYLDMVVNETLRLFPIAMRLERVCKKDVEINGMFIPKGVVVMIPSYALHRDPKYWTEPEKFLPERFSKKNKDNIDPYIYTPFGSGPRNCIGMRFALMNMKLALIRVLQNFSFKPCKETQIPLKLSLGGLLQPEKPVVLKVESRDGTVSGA
Chain of Ubiquitin carboxyl-terminal hydrolase 1 (Homo sapiens) (O94782 whole entry, looked up): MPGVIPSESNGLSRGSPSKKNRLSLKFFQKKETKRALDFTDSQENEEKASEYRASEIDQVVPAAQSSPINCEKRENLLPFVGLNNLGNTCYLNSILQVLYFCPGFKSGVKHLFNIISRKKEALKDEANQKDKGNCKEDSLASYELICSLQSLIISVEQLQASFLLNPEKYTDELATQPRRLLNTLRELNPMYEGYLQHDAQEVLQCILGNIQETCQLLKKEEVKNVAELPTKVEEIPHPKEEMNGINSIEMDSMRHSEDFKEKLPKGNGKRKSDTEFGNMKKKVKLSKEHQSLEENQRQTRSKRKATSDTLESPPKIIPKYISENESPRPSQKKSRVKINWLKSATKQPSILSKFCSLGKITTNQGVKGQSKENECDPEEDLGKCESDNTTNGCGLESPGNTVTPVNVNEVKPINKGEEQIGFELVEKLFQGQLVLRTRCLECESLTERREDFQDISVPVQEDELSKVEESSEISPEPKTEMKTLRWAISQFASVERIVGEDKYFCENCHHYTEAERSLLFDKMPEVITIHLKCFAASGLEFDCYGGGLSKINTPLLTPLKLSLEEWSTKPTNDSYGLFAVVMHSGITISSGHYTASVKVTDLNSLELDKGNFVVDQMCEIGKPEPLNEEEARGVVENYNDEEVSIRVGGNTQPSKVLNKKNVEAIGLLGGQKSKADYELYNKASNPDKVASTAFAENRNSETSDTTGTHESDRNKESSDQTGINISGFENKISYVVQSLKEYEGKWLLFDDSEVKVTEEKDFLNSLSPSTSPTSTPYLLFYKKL
Chain of 3',5'-cyclic-AMP phosphodiesterase 4B (Homo sapiens) (Q07343 whole entry, looked up): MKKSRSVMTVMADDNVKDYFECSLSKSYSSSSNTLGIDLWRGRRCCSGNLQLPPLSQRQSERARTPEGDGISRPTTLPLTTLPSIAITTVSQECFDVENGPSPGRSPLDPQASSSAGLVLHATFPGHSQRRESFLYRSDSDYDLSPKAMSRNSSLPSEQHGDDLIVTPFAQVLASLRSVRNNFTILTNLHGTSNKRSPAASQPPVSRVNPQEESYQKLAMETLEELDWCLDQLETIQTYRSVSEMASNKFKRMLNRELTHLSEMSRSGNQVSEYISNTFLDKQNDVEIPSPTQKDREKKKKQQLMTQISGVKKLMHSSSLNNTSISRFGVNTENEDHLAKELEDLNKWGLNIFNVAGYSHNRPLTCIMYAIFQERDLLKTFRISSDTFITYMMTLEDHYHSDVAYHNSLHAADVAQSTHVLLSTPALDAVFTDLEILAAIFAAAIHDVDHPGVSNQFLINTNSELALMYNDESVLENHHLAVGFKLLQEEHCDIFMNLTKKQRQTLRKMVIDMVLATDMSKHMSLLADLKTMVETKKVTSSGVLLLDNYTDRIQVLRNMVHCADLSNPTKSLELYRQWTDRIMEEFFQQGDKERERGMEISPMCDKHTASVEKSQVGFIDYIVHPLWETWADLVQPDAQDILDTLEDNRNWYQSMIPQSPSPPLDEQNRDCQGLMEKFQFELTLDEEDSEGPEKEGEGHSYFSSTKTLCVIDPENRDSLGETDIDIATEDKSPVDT
Chain of Dual specificity protein kinase CLK4 (Homo sapiens) (Q9HAZ1 whole entry, looked up): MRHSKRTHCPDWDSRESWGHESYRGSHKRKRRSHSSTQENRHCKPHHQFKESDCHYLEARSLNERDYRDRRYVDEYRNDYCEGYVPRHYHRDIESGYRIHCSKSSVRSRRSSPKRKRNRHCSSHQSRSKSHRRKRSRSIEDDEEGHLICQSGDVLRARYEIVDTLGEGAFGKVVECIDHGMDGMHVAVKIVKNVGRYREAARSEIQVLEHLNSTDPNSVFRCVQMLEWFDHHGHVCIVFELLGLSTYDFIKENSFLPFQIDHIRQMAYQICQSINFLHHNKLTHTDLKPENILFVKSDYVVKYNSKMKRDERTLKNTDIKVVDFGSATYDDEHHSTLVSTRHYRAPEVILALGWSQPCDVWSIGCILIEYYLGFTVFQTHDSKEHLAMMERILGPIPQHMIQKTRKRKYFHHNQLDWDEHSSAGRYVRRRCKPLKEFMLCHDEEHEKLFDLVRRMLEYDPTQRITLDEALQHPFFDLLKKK
Chain of Glucocorticoid receptor (Homo sapiens) (P04150 whole entry, looked up, the tested form may be a part): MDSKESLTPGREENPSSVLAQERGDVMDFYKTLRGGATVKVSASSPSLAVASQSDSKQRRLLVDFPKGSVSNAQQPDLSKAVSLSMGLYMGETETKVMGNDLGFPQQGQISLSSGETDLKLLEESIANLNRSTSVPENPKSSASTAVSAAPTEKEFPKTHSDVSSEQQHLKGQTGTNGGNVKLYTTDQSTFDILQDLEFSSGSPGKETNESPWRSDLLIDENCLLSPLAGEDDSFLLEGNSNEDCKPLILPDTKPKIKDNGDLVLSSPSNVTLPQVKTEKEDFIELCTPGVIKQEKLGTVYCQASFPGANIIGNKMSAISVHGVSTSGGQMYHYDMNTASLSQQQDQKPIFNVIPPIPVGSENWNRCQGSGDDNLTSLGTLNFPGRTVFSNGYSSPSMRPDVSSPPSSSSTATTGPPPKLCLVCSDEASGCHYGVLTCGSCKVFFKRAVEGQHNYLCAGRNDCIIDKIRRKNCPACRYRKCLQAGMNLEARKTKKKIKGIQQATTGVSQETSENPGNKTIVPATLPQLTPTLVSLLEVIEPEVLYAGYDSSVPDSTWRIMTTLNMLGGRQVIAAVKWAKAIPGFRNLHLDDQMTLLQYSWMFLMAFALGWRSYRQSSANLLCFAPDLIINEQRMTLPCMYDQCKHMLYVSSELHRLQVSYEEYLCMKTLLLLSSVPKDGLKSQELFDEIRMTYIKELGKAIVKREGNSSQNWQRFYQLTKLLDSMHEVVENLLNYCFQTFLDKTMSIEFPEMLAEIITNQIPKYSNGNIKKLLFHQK
Chain of Lysosomal acid glucosylceramidase (Homo sapiens) (P04062 whole entry, looked up): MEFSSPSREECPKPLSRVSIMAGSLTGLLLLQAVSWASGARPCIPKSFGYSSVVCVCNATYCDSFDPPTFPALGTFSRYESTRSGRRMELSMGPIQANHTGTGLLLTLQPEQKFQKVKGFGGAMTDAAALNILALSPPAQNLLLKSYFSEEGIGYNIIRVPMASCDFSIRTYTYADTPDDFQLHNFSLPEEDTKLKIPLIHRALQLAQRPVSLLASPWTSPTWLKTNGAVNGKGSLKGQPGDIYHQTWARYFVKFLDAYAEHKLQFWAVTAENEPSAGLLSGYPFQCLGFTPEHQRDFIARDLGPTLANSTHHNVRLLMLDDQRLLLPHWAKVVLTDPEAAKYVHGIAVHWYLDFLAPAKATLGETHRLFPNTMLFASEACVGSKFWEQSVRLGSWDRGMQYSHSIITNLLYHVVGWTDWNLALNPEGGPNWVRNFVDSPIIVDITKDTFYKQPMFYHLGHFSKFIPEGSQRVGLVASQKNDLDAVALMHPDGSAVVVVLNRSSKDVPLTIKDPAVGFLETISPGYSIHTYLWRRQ

In the case of `N#Cc1cccc(-c2ccc3ncnc(N4CCNCC4)c3c2)c1`, the figures for the activity change, negative = inhibition in assay [1] and in assay [3] were -0.846% and 6.74%, respectively. The Potency was 0.631 µM (active) in [2]; > 46 µM in assay [5]; > 46 µM in assay [6]; 12.6 µM (active) in [10]; 22.4 µM (active) in assay [11]; 11.2 µM (active) in assay [12]. Further, the Potency in assay [13] was 20 µM (active). Moreover, in assay [4], the activity, negative = inhibition was 11.7%. For the same compound, the Potency entry in [7], in assay [8] and in assay [9] was “inactive” in each case. In [14], the result was inactive.
Consider `Cc1cnc(CNc2ncncc2-c2ccc3c(c2)OCO3)cn1`, for which the Potency in assay [15] is > 11.4 µM; in assay [2], 2 µM (active); in assay [5], > 46 µM; in assay [6], > 46 µM; in assay [16] it was 1.58 µM (active); in [10], 14.1 µM (active). For the same compound, the Potency in assay [11] is 15.8 µM (active). In addition, the activity change, negative = inhibition in assay [1] was -10.4%; in [3], -2.24%. Also, the activity, negative = inhibition in assay [4] is 4.5%. Besides, the Potency entry in assay [7], in assay [8] and in assay [13] was “inactive” each time. In assay [14], the outcome was inactive.
As for `CCNc1ncc2nc(-c3ccc(OC)cc3)c(=O)n(Cc3cccs3)c2n1`, the Potency in assay [2] was 0.631 µM (active); in [5], > 9.22 µM; in assay [6], > 46 µM; in assay [17] it was 3.16 µM (active). The activity change, negative = inhibition in assay [3] is 2.94%. Further, the Potency entry in assay [7], in assay [9], in assay [10], in [11], in assay [12] and in assay [13] was “inactive” in each case. Further, the outcome in [14] was inactive.
For `CN(Cc1ccco1)c1cc(-c2cccc(NS(C)(=O)=O)c2)ncn1`, the results for the activity change, negative = inhibition in assay [1] and in [3] were 10.2% and -5.51%, respectively. The Potency in assay [2] is 3.98 µM (active); in [5] it was > 46 µM; in [6], > 46 µM; in assay [10], 11.2 µM (active); in assay [11], 8.91 µM (active). Moreover, the activity, negative = inhibition in [4] is 11.3%. Moreover, the Potency result in assay [7], in [8], in assay [9], in assay [12] and in assay [13] was “inactive” each time. The result in [14] was inactive.
Turning to `Cc1cccc(CNc2ccnc(-c3ccccc3C(F)(F)F)n2)c1`, the activity change, negative = inhibition was -10.1% in assay [1] and 1.23% in assay [3]. Besides, the Potency is 6.31 µM (active) in [2], > 46 µM in assay [5], > 46 µM in assay [6] and 3.98 µM (active) in assay [13]. Also, the activity, negative = inhibition in assay [4] is 5.48%. For the same compound, the Potency result in [7], in assay [9], in [10], in assay [11] and in assay [12] was “inactive” in each case. For the same compound, the activation in assay [17] was -2.48%. Also, the result in [14] was inactive.
In the case of `COc1ccc(CNc2ccnc(-c3ccc(N(C)C)cc3)n2)c(OC)c1`, the activity change, negative = inhibition is 8.69% in assay [1] and -3.37% in assay [3]. In addition, the Potency in assay [2] is 3.16 µM (active); in assay [5] it was > 46 µM; in [6], > 46 µM. In addition, the activity, negative = inhibition in assay [4] was -13.6%. The Potency entry in [7], in assay [8], in assay [9], in assay [10], in assay [11] and in assay [12] was “inactive” each time. Also, in [13], the Potency entry was “inactive”. For the same compound, the outcome in assay [14] was inactive.
Regarding `CCNc1ncc2nc(CCc3ccccc3)c(=O)n(C[C@H]3CCCO3)c2n1`, the activity change, negative = inhibition in assay [1] was -23.9%; in [3] it was -3.48%. Also, the activity, negative = inhibition in [4] is -9.11%. Besides, the values for the Potency in assay [5] and in [6] were > 9.22 µM and > 46 µM, respectively. In addition, the Potency result in [7], in assay [10], in assay [11], in assay [12] and in [13] was “inactive” in each case. Further, the outcome in [14] was inactive.

The record behind these values is PubChem BioAssay (NCATS).
